Results taken from PubChem BioAssay AID504834 (National Center for Advancing Translational Sciences (NCATS), 2011).
“And” between values parts separate entries of the source, which are not always exact repeats. Equal entries are not always repeated. In all, about 320,000 compounds went through this assay and about 22,000 (6.9%) were called active. A call without a number means that no potency is given here. About 27% were inconclusive and are not listed. Calls follow the shape of the dose curve; as a rule, active = well fitted inhibition curve with a large enough effect; inconclusive = small, poorly fitted or top-dose-only effect, or another doubt; inactive = no such curve, though single readings can be large or run the other way. This excerpt belongs to a sample that is enriched for actives. Some structures have more than one record in an assay (separate samples or runs), and their calls can disagree.

Experiment: Primary qHTS for delayed death inhibitors of the malarial parasite plastid, 96 hour incubation
Details: P. falciparum luciferase reporter growth; series mostly up to 28.7 µM
Summary of the method: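 P. falciparum expressing integrated firefly luciferase grown in erythrocytes (2% hematocrit, 0.05% parasitemia final) with compounds for 96 hours at 37 C, 5% CO2. Growth inhibition read as loss of luminescence after adding luciferase detection reagent.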
Potency is read from the fitted curve at half-maximal effect.

SMILES	Potency
CN(C)C(=O)Cn1c(=O)n(S(=O)(=O)c2ccccc2)c2ccccc21	inactive
CC1CCCCN1C(=S)NCc1ccccc1 (stereo not drawn)	inactive
COc1ccc(-n2c(C)cc(C(=O)CN3C(=O)NC4(CCc5ccccc54)C3=O)c2C)cc1 (stereo not drawn)	1.17 µM (active)
Cc1cc(C)c2[nH]c(=O)c(C(c3nnnn3Cc3ccc4c(c3)OCO4)N3CCCC3)cc2c1 (stereo not drawn)	inactive
CC(C)Oc1ccc(CCc2n[nH]c(=S)n2Cc2ccccc2)cc1	2.08 µM (active)
COc1ccc(N2CCN(C(=O)c3ccc(N4CCCCS4(=O)=O)cc3)CC2)cc1	inactive
CC(=O)c1ccc(NC(=O)c2cc(-c3cccs3)on2)cc1	inactive
Cc1ccc(C)c(C(=O)COC(=O)Cn2[nH]c(=O)c3ccccc3c2=O)c1	inactive
N#Cc1cccc(NC(=O)CCC2CCCC2)c1	inactive
Clc1ccc(Nc2ncnc3c2nnn3Cc2ccccc2)cc1	inactive
COc1ccc(CCc2nnc(CCC(=O)NCc3cnn(-c4ccccc4C)c3)o2)cc1	9.28 µM (active)
COc1ccc(/C=N/NC(=O)c2ccc(Cl)cc2)cc1COC(C)=O	inactive
COc1cccc(N(C(=O)C2COc3ccccc3O2)C(C(=O)NC2CCCCC2)c2ccc(O)cc2)c1 (stereo not drawn)	inactive
O=C(COC(=O)c1cccc(Cl)c1)Nc1ccc2[nH]c(=O)[nH]c2c1	inactive
COc1cc2c(cc1OC)CN(C(=O)c1ccc(S(=O)(=O)N3CCCCCC3)cc1)CC2	0.465 µM (active)
CCCC[N+]1(C)C2CC(OC(=O)C(CO)c3ccccc3)CC1C1OC12 (stereo not drawn)	inactive and 1.2 µM (active)
CCOC(=O)C1=C(c2ccccc2)NC(=O)NC1c1cc(OC)c(OC)cc1OC (stereo not drawn)	inactive
Cc1ccc(C)c(NS(=O)(=O)c2ccc(OCC(=O)NCc3cccnc3)cc2)c1	inactive
CCCCC(=O)NNC(=S)NC(=O)C(c1ccccc1)c1ccccc1	inactive
COCCNC(=O)CCCn1c(=O)c2ccccc2n(Cc2cccc([N+](=O)[O-])c2)c1=O	inactive
Cc1cccc(NC(=O)c2ccc3ccccc3n2)n1	inactive
Cc1c(OC(C)C(=O)NCC2CCC(C(=O)O)CC2)ccc2c1oc(=O)c1ccccc12 (stereo not drawn)	13.1 µM (active)
COc1cc(OC)c(NS(=O)(=O)c2cn(C)cn2)cc1Cl	inactive
CCc1noc(C)c1C(=O)Oc1ccc(N(C)S(=O)(=O)c2ccc(C)c(C)c2)cc1	inactive
COCCNC(=O)c1ccc2nc(Cc3ccc(OC)c(OC)c3)oc2c1	inactive
CCCC(=O)N1CCC(CCC(=O)NC2CC2)CC1	inactive

SMILES	Potency
COc1ccc(C(=O)NNC(=S)NC(=O)c2ccccc2)cc1	6.57 µM (active)
COCCNC(=S)N(Cc1cccnc1)Cc1ccc(OC)c(OC)c1	inactive
COc1ccccc1C(=O)COC(=O)CNS(=O)(=O)c1ccc(NC(C)=O)cc1	inactive
COc1cc(CC(=O)N2CCC(n3nccc3NC(=O)C3CC3)CC2)cc(OC)c1OC	inactive
O=C(CCNS(=O)(=O)c1ccccc1C(F)(F)F)Nc1ccncc1	inactive
O=C(Nc1nccs1)C1CCN(S(=O)(=O)c2ccc(Cl)c(C(F)(F)F)c2)CC1	13.1 µM (active)
CCc1noc(C)c1C(=O)N1CCN(S(=O)(=O)c2cccc(C(F)(F)F)c2)CC1	inactive
CC(C)OC(=O)c1ccc(COc2ccc3ccc(=O)oc3c2)o1	inactive
CC(C)CN(C(=O)c1ccc2c(c1)OCO2)C1CCS(=O)(=O)C1 (stereo not drawn)	inactive
CN(C(=O)CN1C(=O)S/C(=C\c2ccccc2F)C1=O)C1CCS(=O)(=O)C1 (stereo not drawn)	inactive
O=C(Nc1ccccc1)N1CCN(C2c3ccccc3-c3ccccc32)CC1	2.62 µM (active)
COc1ccc(OC)c(NC(=O)C2CCCN2S(=O)(=O)c2cccc3nsnc23)c1 (stereo not drawn)	13.1 µM (active)
Cc1[nH]c2ccc(C(=O)N3CCN(C)CC3)cc2c1C	inactive
COc1ccc(-c2cc(=O)oc3cc(OCC(=O)N(C)C4CCS(=O)(=O)C4)ccc23)cc1 (stereo not drawn)	inactive
CC(OC(=O)CNC(=O)c1cccc(F)c1)C(=O)NC1CCCCC1C (stereo not drawn)	inactive
Cc1ccc(C2SCC(=O)N2c2ccccc2)cc1 (stereo not drawn)	inactive
CCOC(=O)C1=C(c2ccccc2)NC(=O)NC1c1cc(OCC)c(O)c([N+](=O)[O-])c1 (stereo not drawn)	inactive
O=C(CN1CCCCC1)Nc1ccccc1C(=O)NC1CC1	inactive
COc1ccccc1NC(=O)Nc1nc(CC(=O)Nc2ccccc2F)cs1	inactive
CCOc1ccc2c(c1)c(=O)c(S(=O)(=O)c1ccc(C)cc1)cn2CC	inactive
COC(=O)c1c(C)oc(C)c1S(=O)(=O)Nc1ccc(C(C)C)cc1	inactive
O=C(O)CSCC(=O)Nc1ccc(C(F)(F)F)cc1	inactive
Cc1ccsc1C(=O)NCCc1ccco1	inactive
CC(C)(C)c1nc(NCC2CCCO2)c2nnn(Cc3ccccc3)c2n1 (stereo not drawn)	inactive
CCOc1ccc(N/C=C/C(=O)c2cc(OC)c(OC)c(OC)c2)cc1	inactive
COC(=O)c1ccccc1NC(=O)C1CCN(C(=O)N2CCOc3ccccc32)CC1	inactive

SMILES	Potency
CCN(CC(=O)NCc1ccc(Cl)cc1)C(=O)c1c(C)noc1C	inactive
CC(=O)N1N=C(c2ccccc2)OC1c1cccnc1 (stereo not drawn)	inactive
O=C(CN1CCC(NC(=O)C2CC2)CC1)Nc1ccccc1[N+](=O)[O-]	0.738 µM (active)
O=C(N/N=C/c1c[nH]c2ccccc12)c1ccccc1O	11.7 µM (active)
O=c1c2ccccc2nc(-c2ccco2)n1-c1ccc(Br)cn1	inactive
Cn1c(C(=O)N2CCCC(C(=O)NCc3ccccc3)C2)cc2sccc21 (stereo not drawn)	inactive
CC(=O)N=c1ncn(CC(COC(C)=O)OC(C)=O)c2nc[nH]c12 (stereo not drawn)	7.38 µM (active)
Cn1cnc([N+](=O)[O-])c1Sc1ccccc1	11.7 µM (active)
CCC1OC(c2ccc([N+](=O)[O-])cc2)=Nc2ccccc21 (stereo not drawn)	inactive
CC(=O)Nc1ccc(N2C(=O)C3C4C=CC(CC4)C3C2=O)cc1 (stereo not drawn)	inactive
COc1ccccc1NC(=O)CN(c1ccccc1OC)S(=O)(=O)c1ccccc1	inactive
O=C(COc1ccc(-n2cnnn2)cc1)Nc1ccccc1Cl	inactive
Cc1ccc(N2C(=O)C3C4C=CC(CC4)C3C2=O)cc1Br (stereo not drawn)	inactive
O=C(NCCCN1CCCCCC1)C1CC(=O)N(C2CCCC2)C1 (stereo not drawn)	3.7 µM (active)
O=C(COC(=O)c1ccc(N2CCCC2=O)cc1)c1ccc(OC(F)F)cc1	inactive
CCC(=O)Nc1ccc(C(=O)Nc2ccc3c(c2)C(=O)N(CC2CCCO2)C3=O)cc1 (stereo not drawn)	inactive
C/C(=N\NC(=S)NCc1ccccc1)c1ccc(Cl)cc1	inactive
CCCOc1ccc(C2NC(=O)NC(c3ccccc3)=C2C(C)=O)cc1OCC (stereo not drawn)	4.65 µM (active)
CC1CCCCC1NC(=O)CN1CCC(O)(c2ccc3c(c2)OCO3)CC1 (stereo not drawn)	13.1 µM (active)
CCOc1ccc(/C=N/NC(=O)C(C)Sc2ccccn2)cc1OCC (stereo not drawn)	inactive
CN(C(=O)c1cccc([N+](=O)[O-])c1)c1ccccc1C(=O)NCc1ccccc1	inactive
CC(=O)Nc1cccc(C(=O)OCN2C(=O)c3ccccc3C2=O)c1	inactive
CCC(=O)Nc1ccc(Nc2nc(Cl)nc(Nc3ccc(NC(=O)CC)cc3)n2)cc1	inactive
CC1CCCCC1NC(=O)COC(=O)Cc1ccc(Br)cc1 (stereo not drawn)	inactive
CC(=O)CC[C@@H](C)O[C@@H]1OC(C)[C@H](O)CC1O (stereo partly drawn)	inactive
COc1ccc(NC(=O)C2C3CCC(O3)C2C(=O)O)cc1OC (stereo not drawn)	inactive

SMILES	Potency
Cc1ccc2nc(NC(=O)C3CSC4(C)CCC(=O)N34)sc2c1 (stereo not drawn)	inactive
CC1CC(C)CN(S(=O)(=O)c2ccc(C(=O)NN3CCOCC3)cc2)C1 (stereo not drawn)	inactive
CCN(C(=O)CN1C(=O)/C(=C/c2ccc(F)cc2)SC1=S)C1CCS(=O)(=O)C1 (stereo not drawn)	11.7 µM (active)
O=C(c1ccccc1)c1ccc(C(=O)N2CCN(c3ccccc3)CC2)cc1	inactive
CN(CC#CCC(c1ccccc1)c1ccccc1)C(C)(C)C	4.65 µM (active)
COc1ccc(C(=O)N(C)CC(O)c2ccccc2)cc1OC1CCN(C(C)=O)CC1 (stereo not drawn)	inactive
COC(=O)c1c(NC(=O)C(=O)N2CCCCC2)sc2c1CC(C)(C)OC2	inactive
CCN(C(=O)CSc1ncnc2sccc12)c1c(N)n(Cc2ccccc2)c(=O)[nH]c1=O	inactive
COC(=O)N/N=C/c1ccc(/C=N/NC(=O)OC)cc1	inactive
O=C(O)c1ccccc1NC(=O)c1ccccc1-c1ccccc1C(=O)O	inactive
Nc1cccc(S(=O)(=O)Nc2ccc(SC(F)F)cc2)c1	inactive
Cc1ccc2nc(N(CCN(C)C)C(=O)C3=COCCO3)sc2c1	inactive
COC(=O)CNC(=O)c1cc(-c2ccncc2)nc2ccccc12	inactive
COC(=O)c1ccc(NC(=O)CSc2nncn2-c2cccnc2)cc1	inactive
CCn1c(SCC(=O)NC2CC2)nnc1-c1ccncc1	inactive
N#Cc1ccc(C(=O)OCC(=O)NC(=O)NC2CCCCC2)cc1	inactive
O=S(=O)(NC1CCN(S(=O)(=O)c2ccc3c(c2)OCCO3)CC1)c1c(F)cccc1F	11.7 µM (active)
COc1ccc(NC(=O)c2cc(-c3ccc(C)cc3)on2)cc1	inactive
O=C(CN1CCC(O)(c2ccccc2)CC1)Nc1ccc2c(c1)OCCO2	inactive
COc1ccc(S(=O)(=O)N2CCCCC2)cc1Br	inactive
CCc1nc2nc(C)c(NS(=O)(=O)c3ccc4c(c3)CCCC4)c(=O)n2[nH]1	inactive
O=C(CSc1n[nH]c(-c2cccnc2)n1)Nc1ccc(Cl)cc1	inactive
COc1ccc(C2=NOC(COC(=O)c3ccc4ccccc4n3)C2)cc1 (stereo not drawn)	inactive
CCCOc1ccc(C(=O)CCC(=O)OC(C)C(=O)Nc2ccc(NC(C)=O)cc2)cc1 (stereo not drawn)	inactive
C=CCn1c(SCc2c(C(=O)OC)sc(N)c2C(=O)OC)nnc1-c1ccc(Cl)cc1	3.29 µM (active)
